Results reported in PubChem BioAssay AID504834 (National Center for Advancing Translational Sciences (NCATS), 2011).
Among all 320,000 compounds or so, about 22,000 (6.9%) were called active. Inconclusive results (about 27%) are left out. The full list was thinned out, with actives kept by preference. Unmarked numbers belong to inactive results. Calls follow the shape of the dose curve; as a rule, active = well fitted inhibition curve with a large enough effect; inconclusive = small, poorly fitted or top-dose-only effect, or another doubt; inactive = no such curve, though single readings can be large or run the other way.

test: Primary qHTS for delayed death inhibitors of the malarial parasite plastid, 96 hour incubation; details: P. falciparum luciferase reporter growth; series mostly up to 28.7 µM; activity change, negative = inhibition: at the top concentration
How it was run: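 Luminescence readout: decreased luciferase signal marks inhibited growth of reporter-expressing P. falciparum in infected red cells (2% hematocrit, 0.05% parasitemia final), exposed to compound two generations (96 h, 37 C, 5% CO2).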
% is scaled to controls: 0 for no effect and ±100 for the full control effect; potency is read from the fitted curve at half-maximal effect.

Row | Compound | activity change, negative = inhibition | Potency
1 | Cc1cccc(NC(=O)Nc2ccc(OCc3ccccc3)cc2)n1 | 21.2% | 
2 | CN=C1S/C(=C\c2c(OC)cc(OC)cc2OC)C(=O)N1C | 14.8% | 
3 | COc1ccc2cc(C(=O)NCC3CCCO3)[nH]c2c1 (stereo not given) | 102% | 
4 | CSc1cccc(NC(=O)CN2C(=O)COc3ccc(S(=O)(=O)N4CCOCC4)cc32)c1 | 8.78% | 
5 | CN(Cc1ccccc1)C(=O)CSc1nc2ccccc2[nH]1 | 9.42% | 
6 | COc1ccc(CN2CC(C(=O)NC3CCCCC3)CC2=O)cc1 (stereo not given) | 23.7% | 
7 | Cc1ccc(S(=O)(=O)N(CC(=O)N2CCc3ccccc3C2)c2cccc(Cl)c2)cc1 |  | 8.28 µM (active)
8 | O=C(c1cccc2ccccc12)N1CCN(c2ccccc2F)CC1 |  | inactive
9 | CCOCc1nnc(NC(=O)CCS(=O)(=O)Cc2ccccc2)s1 | 8.85% | 
10 | COc1cccc(NC(=O)CN(C)C(=O)/C=C/c2cn(-c3ccccc3)nc2-c2cccs2)c1 | 3.17% | 
11 | O=C(Cc1cccs1)NCc1cccc(C(F)(F)F)c1 | 12.6% | 
12 | Clc1ccc(CN2CCCCCC2)cc1Cl |  | 11.7 µM (active)
13 | Cc1cccc(-n2c(N)c(C(=O)N3CCN(C)CC3)sc2=S)c1 | -0.499% | 
14 | CCOC(=O)c1cnc(SC)nc1Sc1ccc(Cl)cc1Cl |  | 9.28 µM (active)
15 | CC1C(=O)Nc2ccc(S(=O)(=O)N3CCN(c4ccccc4F)CC3)cc2NC1=O (stereo not given) | 0.196% | 
16 | Cc1[nH]c2ccccc2c1C(=O)C(C)Sc1nnc(C2CC2)o1 (stereo not given) |  | 4.15 µM (active)
17 | CC(C)(C)c1ccc(/C=C/C(=O)NCCCn2ccnc2)cc1 | -22.8% | 
18 | C=CCN1CCN(C(=O)CCCc2ccccc2)CC1 | 47% | 
19 | CC1CCCCC1NC(=O)COC(=O)Cc1ccc(Cl)cc1 (stereo not given) | 7.06% | 
20 | Brc1ccc(C2CC(c3ccccc3)=Nc3ccccc3N2)cc1 (stereo not given) | -26% | 
21 | COc1ccc(/C=N/NC(=O)C2CC2)c(OC)c1OC | 103% | 
22 | CCn1cc(CN2CCC(C(=O)Nc3cccc(-c4cccc(Cl)c4)c3)CC2)c(C)n1 | 11.7% | 
23 | Cc1ccc(C2Nc3ccccc3C(=O)N2CCN2CCNC2=O)cc1 (stereo not given) | -0.318% | 
24 | NC(=O)C1CC(=O)N(c2ccc(OCC(=O)NCc3ccccc3)cc2)C1 (stereo not given) | 16.4% | 
25 | O=C(O)CC(CC(=O)N1CCOCC1)c1ccccc1 (stereo not given) | 14.1% | 
26 | COc1cc(C(=O)NC(=S)NCc2ccco2)cc(OC)c1OC | 0% | 
27 | COc1ccc(S(=O)(=O)NC(C)c2ccccc2)cc1C(=O)N1CCCCC1 (stereo not given) | 25.7% | 

Row | Compound | activity change, negative = inhibition | Potency
28 | NS(=O)(=O)c1ccc(Nc2nc(-c3ccccc3)cs2)cc1 | 20.4% | 
29 | O=C(O)Cc1sc(-c2ccc(C(=O)O)cc2)nc1-c1ccccc1 | 3.9% | 
30 | COc1ccccc1N1CCN(S(=O)(=O)c2ccc3c(c2)NC(=O)CS3)CC1 |  | 11.7 µM (active)
31 | Cc1ccc(SCc2c(C(=O)N/N=C/c3cccnc3)nnn2-c2nonc2N)cc1 | -6.32% | 
32 | CC1=NN(C(N)=S)C(=O)C1N=Nc1cc(Cl)ccc1Cl (stereo not given) | 16.9% | 
33 | CCOC(=O)C(=O)C1C(=O)Nc2ccccc21 (stereo not given) | 19% | 
34 | Cc1ccc2[nH]c(C)c(CCNC(=O)NC3CCCCC3)c2c1 |  | 1.47 µM (active)
35 | COc1cc([C@H](Cc2ccccc2)NC(C)=O)oc(=O)c1 |  | 2.94 µM (active)
36 | CC1CN(C(=O)CCC(=O)NCCCN2CCC(Cc3ccccc3)CC2)c2cc(Cl)ccc2O1 (stereo not given) | -18.1% | 
37 | CN(C(=O)COC(=O)c1ccc(Br)o1)c1c(N)n(Cc2ccccc2)c(=O)[nH]c1=O | 5.36% | 
38 | CC(=O)OCc1cc2cc(C)ccc2[nH]c1=O | -4.43% | 
39 | COc1ccc(CNC(=O)C(c2ccc(O)cc2)N(Cc2ccco2)C(=O)c2snc(C(N)=O)c2N)cc1 (stereo not given) | -9.26% | 
40 | COc1ccc(S(=O)(=O)NC(C)C(=O)N2CCCCCC2)cc1 (stereo not given) | -3.52% | 
41 | COc1cc(-c2n[nH]c(=S)n2Cc2ccccc2)cc(OC)c1OC | -5.2% | 
42 | COc1ccc(-c2nnn(CC(=O)N(CCO)C(C(=O)NC3CCCC3)c3ccc(F)cc3)n2)cc1 (stereo not given) | 11.1% | 
43 | Cc1ccc(C(=O)CSc2ccccc2C(=O)O)cc1 | 188% | 
44 | COc1cc(NC(=S)N2CCCC(C)C2)cc(OC)c1OC (stereo not given) |  | 10.4 µM (active)
45 | O=S(=O)(NCc1cccnc1)c1ccc(Br)s1 | -3.44% | 
46 | COc1cccc(C2CC(c3cccs3)=NN2C(=O)CSC2=NCCS2)c1OC (stereo not given) |  | 6.57 µM (active)
47 | COc1ccc(C(C#N)(CC(=O)O)c2cnccn2)cc1OC (stereo not given) | 55.4% | 
48 | CC(Sc1nncs1)C(=O)NCc1ccc2c(c1)OCO2 (stereo not given) |  | 13.1 µM (active)
49 | COc1ccc(-c2nnc(SCC(=O)c3ccco3)n2-c2ccccc2)cc1 | -2.46% | 
50 | CCOc1cccc(-c2nn3c(-c4ccccn4)nnc3s2)c1 |  | 8.28 µM (active)
51 | Cc1ccc(NC(=S)N2CCCC(c3ccccc3)=N2)cc1 | 12.4% | 
52 | O=C(COC(=O)c1ccccn1)NNC(=O)c1ccc([N+](=O)[O-])cc1 | 0.85% | 
53 | Cc1ccc(S(=O)(=O)N2CCCCC2)cc1C(=O)N(C)CC(=O)Nc1cccc(F)c1 | -27.7% | 
54 | COc1ccc(C2=NN(C(=O)CCC(=O)O)C(c3cccs3)C2)cc1OC (stereo not given) | 23.4% | 

Row | Compound | activity change, negative = inhibition | Potency
55 | O=C(O)c1ccccc1-c1ccccc1C(=O)NCCc1ccccc1 | 0% | 
56 | COc1ccc(-c2ccc(OC(=O)NC3CCS(=O)(=O)C3)cc2)cc1 (stereo not given) | 108% | 
57 | O=C(Cc1ccc(Cl)cc1)NCc1nc(-c2ccccc2)no1 | -24.9% [at 1.15 µM] | 
58 | Cc1cc(C(=O)OC(C)C(=O)NC2CCCCC2C)c(C)o1 (stereo not given) | 3.99% | 
59 | O=C(CCc1nnc2ccc(NCCCN3CCCC3=O)nn12)NCc1ccccc1Cl | -20.1% | 
60 | COc1ccc(OC)c(C(C)NC(=S)Nc2ccc(S(=O)(=O)Nc3ncccn3)cc2)c1 (stereo not given) | 59.7% | 
61 | Cc1noc(C)c1COc1ccc(C(=O)NCCOc2ccccc2)cc1 | 34.1% | 
62 | Cc1cccc(N2CC(C)Cn3c2nc2c3c(=O)n(CC(=O)OCc3ccccc3)c(=O)n2C)c1 (stereo not given) |  | 11.7 µM (active)
63 | COc1cccc(NC(=O)N2CCCC2C(=O)NC2CCCCC2)c1 (stereo not given) | -1.78% | 
64 | O=C1N=C(N2CCCC2)S/C1=C\c1cccc(Br)c1 | -20.9% | 
65 | CCOC(=O)N1CCN(Cc2nc3cc(NC(C)=O)ccc3n2C)CC1 | -19.3% | 
66 | O=C(CN1C(=O)c2cccc3cccc1c23)Nc1ccccc1 | 6.14% | 
67 | O=C(CCC1CCCN(C(=O)Cc2ccc(F)cc2)C1)N1CCN(c2ccccn2)CC1 (stereo not given) | -10.4% | 
68 | CN(C)C(=O)CCC(=O)N1CCCCC1C(=O)Nc1ccc(Oc2ccccc2F)cc1 (stereo not given) | 0% | 
69 | NC(=O)CSc1nnc(NC(=O)c2ccc(Br)o2)s1 | 24.6% | 
70 | CN(CC(=O)Nc1c(Cl)cccc1Cl)C(=O)c1ccncc1 | 41.8% | 
71 | COc1ccc(C)cc1NC(=O)C(Sc1ccccc1)c1ccccc1 (stereo not given) | 51.7% | 
72 | CCN(CC(=O)Nc1c(F)cccc1F)C(=O)CN1c2cccc3cccc(c23)S1(=O)=O | -23.6% | 
73 | O=C(CC1N=C2c3ccccc3N=C(SCc3ccccc3Cl)N2C1=O)NCc1ccco1 (stereo not given) | 74.9% | 
74 | Cc1ccc(C(=O)NC2CCN(C(=O)Nc3ccc(F)cc3)CC2)cc1 | 35.4% | 
75 | CCOC(=O)C1(CCOc2ccccc2)CCN(Cc2cc(OC)cc(OC)c2)CC1 | 0.22% | 
76 | O=C(c1ccccc1)N1CCC(CC2CC(c3ccc(Cl)cc3)=NO2)(C(=O)NCC2CCCCC2)CC1 (stereo not given) |  | 1.04 µM (active)
77 | COCCCNC(=O)[C@H]1N2C(=O)c3ccccc3C2SC1(C)C (stereo not given in full) | 43% | 
78 | COc1ccc(-n2c(C)cc(C(=O)COC(=O)c3cc(OC)c(OC)cc3NC(=O)c3cccs3)c2C)cc1 |  | 2.62 µM (active)
79 | Cn1c(=O)c2c(nc(SCCNS(=O)(=O)c3ccccc3)n2C)n(C)c1=O |  | 14.7 µM (active)
80 | CCOc1ccc(S(=O)(=O)N2CCN=C2Cc2ccccc2)cc1C | 22.5% | 
81 | Cc1ccccc1CSCCNC(=O)c1ccc(N(C)S(=O)(=O)c2ccccc2)cc1 | 5.36% | 

Row | Compound | activity change, negative = inhibition | Potency
82 | COCC1CCN(C(=O)c2ccc3oc(Cc4ccccc4)nc3c2)C1 (stereo not given) | 24.6% | 
83 | CCc1nnc(NC(=O)Cc2cccs2)s1 | -22.2% | 
84 | COc1cccc(N2CC(NS(=O)(=O)c3ccc(Cl)cc3)CC2=O)c1 (stereo not given) | -16% | 
85 | Cc1cccc2sc(N(CCCN(C)C)C(=O)CCS(=O)(=O)c3ccccc3)nc12 | 5.57% | 
86 | CC(NC(=O)C1CCCN(S(=O)(=O)c2ccc(-n3cnnn3)cc2)C1)c1ccc(F)cc1 (stereo not given) | -24.7% | 
87 | O=c1[nH]c(=O)n(Cc2ccco2)c2c1C(C(F)(F)F)(C(F)(F)F)N=C(c1ccco1)N2 | 38% | 
88 | COc1ccccc1Cn1c(CO)nc2ccccc21 | 1.92% | 
89 | COc1ccc(CC(=O)Nc2cc(S(=O)(=O)N3CCCCC3)ccc2N2CCN(C)CC2)cc1 |  | 6.57 µM (active)
90 | O=C(Cc1ccc(S(=O)(=O)N2CCOCC2)s1)NCCC(c1ccccc1)c1ccccc1 |  | 7.38 µM (active)
91 | CCOc1cccc(SCc2noc(C(=O)NC(C)C)c2C(=O)O)c1 | 72.9% | 
92 | CC(C)C(NS(=O)(=O)c1cccs1)C(=O)Nc1nc(C(C)(C)C)cs1 (stereo not given) |  | 13.1 µM (active)
93 | Cc1nc2cc3c(cc2s1)OCO3 | 36.3% | 
94 | CCOc1ccc(NC(=O)N(CC(C)C)CC(C)C)cc1 | 3.96% | 
95 | CCOc1ccc(OCC(=O)Nc2c3c(nn2C(C)(C)C)CS(=O)(=O)C3)cc1 | 8.15% | 
96 | N#CCCN(C(=O)COC(=O)C1CCN(c2ccc(C(F)(F)F)cn2)CC1)c1ccc(F)cc1 | 5.52% | 
97 | CCOC(=O)Cc1csc(NC(=O)CSc2nnc(-c3cccnc3)n2Cc2ccco2)n1 | 4.98% | 
98 | CC(=O)Nc1cccc(C(=O)OCC(=O)NCc2cc(C)c(O)c(C)c2)c1 | 96.7% | 
99 | O=C(Nc1cccc(Cl)c1)c1cc([N+](=O)[O-])ccc1N1CCN(CCO)CC1 |  | 3.29 µM (active)
100 | CCOC(=O)c1c(-c2ccc(C)cc2C)csc1NC(=O)CSc1nnnn1C | 8.94% | 
101 | O=C(NCc1ccco1)c1cnn2c(C(F)(F)F)cc(-c3ccco3)nc12 |  | 1.65 µM (active)
102 | Cc1cc(C)c(S(=O)(=O)N(C)CC(=O)NCC2CCCO2)c(C)c1 (stereo not given) | 61.1% | 
103 | COc1ccc2c3c(c(=O)oc2c1)C1O[C@](CCCCN2C(=O)c4ccccc4C2=O)(Cc2c1ccc1ccccc21)O3 | 49.1% [at 5.75 µM] | 
104 | CCCn1nnnc1NCc1ccc(OC)cc1 | 21.1% | 
105 | CCNC(=O)N1CCCC(C(=O)c2ccc(-c3ccccc3)cc2)C1 (stereo not given) |  | 10.4 µM (active)
